Experimental data: PubChem BioAssay (NCI)
This is part of a sample that, as a whole, favours compounds with a hit. Of some 79,000 tested, about 15% had one in any assay. No stated cut-off is given here; in the data, active means growth inhibition above about 70%; inactive means the rest.

What was measured:
[1] = NCI Yeast Anticancer Drug Screen. Data for the rad50 strain (AID 155);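 further: 0% = growth of vehicle-only cultures of the same strain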; conditions: S. cerevisiae rad50 strain growth inhibition; at 50.0 µM; hits give high values
Summary of the method: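 A DNA repair-deficient yeast mutant serves as the test organism; compound-induced growth inhibition is calculated against vehicle-treated cells.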

[2] = NCI Yeast Anticancer Drug Screen. Data for the mec2-1 strain (AID 157); conditions: S. cerevisiae mec2-1 strain, at 50.0 µM, hits give high values
Summary of the method: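 Cells of the genetically defined mec2-1 yeast strain are incubated with test compound. Inhibition of growth is calculated against vehicle-treated controls.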

[3] = NCI Yeast Anticancer Drug Screen. Data for the sgs1 mgt1 strain (AID 161);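 further: 0% = growth of cultures given vehicle only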; conditions: S. cerevisiae sgs1 mgt1 strain, at 50.0 µM, hits give high values
Summary of the method: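 Genetically altered yeast, compound exposure, growth inhibition relative to vehicle.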

[4] = NCI Yeast Anticancer Drug Screen. Data for the cln2 rad14 strain (AID 165);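 further: 0% = growth equal to vehicle treated cultures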; conditions: S. cerevisiae cln2 rad14 strain, at 50.0 µM, hits give high values
Summary of the method: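 The screen exposed genetically defined yeast (cln2 rad14) to test compounds and scored growth inhibition relative to vehicle-treated controls.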

[5] = NCI Yeast Anticancer Drug Screen. Data for the bub3 strain (AID 167); conditions: S. cerevisiae bub3 mutant strain, at 50.0 µM, hits give high values
Summary of the method: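 Inhibition values come from growth of compound-treated mutant yeast normalised to vehicle-treated controls.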

[6] = NCI Yeast Anticancer Drug Screen. Data for the mlh1 rad18 strain (AID 175); conditions: S. cerevisiae mlh1 rad18 strain growth inhibition; at 50.0 µM; hits give high values
Summary of the method: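 Compound-treated yeast growth, normalised to vehicle controls. Strain bears defined DNA repair mutations.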

Measured: growth inhibition

Nc1nnnn1NC(=O)c1ccccc1
inactive: [1] -2.1% | [2] -6.8% | [3] -5.35% | [4] -11.5% | [5] -6% | [6] -11.3%

O=C(Nc1cccc(F)c1)Oc1ccc(OCc2ccccc2)cc1
inactive: [1] 3.8% | [2] 6.6% | [3] 9.9% | [4] 8.7% | [5] 17.9% | [6] 16%

CCCc1cc(=O)[nH]c(=S)[nH]1
inactive: [1] 34.6% | [2] -8.25% | [3] 1.7% | [4] 15.8% | [5] 11.2% | [6] 15.8%

O=[N+]([O-])c1ccc(CS(=O)(=O)c2ccccc2)o1
inactive: [1] 21.4% | [2] -1.45% | [3] 24.5% | [4] -15.9% | [5] 1.15% | [6] 4.6%

CCN(CC)C1=Nc2ccccc2N(c2ccccc2)C(=S)C1
inactive: [1] 46.9% | [2] 25.5% | [3] 30.1% | [4] 13.9% | [5] 36.2% | [6] 51.2%

N#Cc1cc2c(n(C3OC(CO)C(O)C(O)C3O)c1=S)CCCCCC2 (stereo not given)
inactive: [1] 31% | [2] 19.5% | [3] 17.8% | [4] 10.4% | [5] -3.55% | [6] 37.1%

COc1ccc([N+](=O)[O-])c(C#N)c1
inactive: [1] 5.95% | [2] -2.2% | [3] 3.35% | [4] -9.75% | [5] -9.4% | [6] -46.6%

COc1ccc2c(c1)C(=O)[C@@](Nc1ccc(C=O)cc1)(OC)[C@@](OC)(c1ccc([N+](=O)[O-])cc1)O2
inactive: [1] 9.3% | [2] -3.05% | [3] 29.9% | [4] 2.3% | [5] -9.45% | [6] 12.4%

CC1(C)C2CC3C(=CCC4C(=O)C5CC=C6C(CC7CC6C7(C)C)C5C(=O)C43)C1C2 (stereo not given)
inactive: [1] 23.6% | [2] -6.1% | [3] 14% | [4] -20% | [5] -5.2% | [6] -1.65%

CC(C)[Si]1(C(C)C)N([Si](C)(C)F)[Si](C(C)C)(C(C)C)N1[Si](C)(C)F
inactive: [1] 7.7% | [2] 6.25% | [3] -3.05% | [4] 21% | [5] -4.45% | [6] 26.2%

Cn1cnc([N+](=O)[O-])c1/N=C/c1ccccc1
inactive: [1] 0.1% | [2] 2.95% | [3] -3.95% | [4] -41.3% | [5] -28.5% | [6] -6.5%

S=C1N(c2ccc(Br)cc2)C2=Nc3ccccc3SC(=C2N=Nc2ccccc2)N1c1ccc(Cl)cc1
inactive: [1] -13.6% | [2] 20.9% | [3] -8.8% | [4] 14.5% | [5] -1.15% | [6] -3%

CC(=O)NNc1nc(C)c(C(/C=C/c2cccc([N+](=O)[O-])c2)=N/NC(=S)NN)s1
inactive: [1] 5.85% | [2] -5% | [3] 2.2% | [4] 4.35% | [5] 12.4% | [6] 12.1%

O=C(Nc1ccccc1)Sc1ccc(Cl)cc1
inactive: [1] -12.2% | [2] -13.2% | [3] -22.5% | [4] -20.1% | [5] 3.15% | [6] 2.85%

Cc1ccc(-c2cs/c(=N\N=C3/CSC(=O)N3Cc3ccccc3)n2-c2cccc(C)c2)cc1
inactive: [1] 24.4% | [2] 1.2% | [3] -11.2% | [4] -4.3% | [5] 4.1% | [6] 22.2%

Cc1ccc2c(c1)C(=O)c1cc(C)cc(C(=O)O)c1-2
inactive: [1] -22.6% | [2] -5.05% | [3] 4.5% | [4] -40% | [5] 1.65% | [6] -16.7%

CCCCCCCCCC1(C(=O)OCC)OC1(C)C (stereo not given)
inactive: [1] 8.55% | [2] -15.8% | [3] 5.75% | [4] 10.5% | [5] 15.2% | [6] -11.8%

C[n+]1cccc2cc([N+](=O)[O-])ccc21
inactive: [1] -21.6% | [2] -6.8% | [3] 4.35% | [4] -77.7% | [5] 3.9% | [6] -13.3%

Nc1nc(-c2ccccc2)ns1
inactive: [1] 4.9% | [2] -44.1% | [3] 1.4% | [4] 8.4% | [5] -17.8% | [6] -2.3%

CS(=O)(=O)ON1C(=O)c2ccccc2C1=O
inactive: [1] 9.9% | [2] -52% | [3] -3.9% | [4] 6.5% | [5] -2.6% | [6] -9.55%

Cc1cccc(C(=O)NC(C)C)c1
inactive: [1] -7.75% | [2] -40% | [3] -5.9% | [4] 15.8% | [5] -4.95% | [6] -19.6%

O=C1NC(CCl)(CCl)CO1
inactive: [1] 4.15% | [2] 8.85% | [3] -1.7% | [4] 5.45% | [5] -2.05% | [6] 10.1%

Cn1nc(-c2ccccc2)c(-c2cc(-c3ccccc3)n[nH]2)c(N)c1=O
inactive: [1] 18.9% | [2] 12.4% | [3] 20.8% | [4] 7.9% | [5] 19.7% | [6] 22.9%

c1ccc2c(c1)C1OC2c2ccccc21
inactive: [1] -30.2% | [2] -20.3% | [3] -26.4% | [4] -26.3% | [5] -0.4% | [6] -1.25%

C#CC(OC(=O)NC(C(=O)OC)C(C)C)(c1ccccc1)c1ccccc1 (stereo not given)
inactive: [1] 31.1% | [2] -10.3% | [3] 14.3% | [4] -4.85% | [5] 0.2% | [6] 7.55%

CCOC(=O)c1ccccc1OC(=O)Oc1ccccc1C(=O)OCC
inactive: [1] 17.9% | [2] 10.2% | [3] -5.25% | [4] -23.1% | [5] -5.55% | [6] 33.9%

COc1ccc(CCNC(=S)N/C=C\c2nc3ccccc3[nH]c2=O)cc1OC
inactive: [1] 11.1% | [2] 2.8% | [3] 6.15% | [4] 11.3% | [5] 8% | [6] 19.9%

Cc1cc(C(=O)O)c2c([nH]1)c(C)cc1nc3ccccc3c12
inactive: [1] 12.6% | [2] 5.65% | [3] -10% | [4] 12.1% | [5] 4.95% | [6] -19.2%

C/C(=C/C(C)C)C(C)(C#N)C(N)=O (stereo not given)
inactive: [1] 8.75% | [2] 5.8% | [3] 1.2% | [4] 8.25% | [5] 8.75% | [6] 4.35%

Nc1nc2c3nc(Nc4ccccc4)sc3nc(=O)n2c2sc(Nc3ccccc3)nc12
inactive: [1] 1.85% | [2] 1.65% | [3] 2.75% | [4] -4.15% | [5] -20.3% | [6] 2.6%

CS(=O)(=O)C(CCC(=O)c1ccc2ccccc2c1)C(=O)c1ccccc1 (stereo not given)
inactive: [1] 3.1% | [2] -12.7% | [3] 5.3% | [4] 20.4% | [5] -2.4% | [6] -7.15%

Cc1cccc(-c2cc(=O)c3c(C)cc(C)nc3[nH]2)c1
inactive: [1] -2.1% | [2] 2.7% | [3] 21.9% | [4] 24.8% | [5] 24.1% | [6] -39.4%

Clc1nc2ccccc2c2ccccc12
inactive: [1] 36.5% | [2] -3.6% | [3] -4% | [4] 29.5% | [5] -13.2% | [6] 4.5%

CN1C(=O)C(C)(O)Sc2ccccc21 (stereo not given)
inactive: [1] -1.2% | [2] -19.4% | [3] -36.2% | [4] -17.9% | [5] -9.2% | [6] 0.1%

O=P(CCC(F)(F)C(F)(F)C(F)(F)C(F)(F)C(F)(F)C(F)(F)C(F)(F)F)(N1CC1)N1CC1
inactive: [1] 25.4% | [2] -1.9% | [3] 8.15% | [4] -9.75% | [5] -1.2% | [6] 1.95%

CCOC(=O)/C(O)=C(/C=N\C(=S)Nc1ccccc1Cl)C(=O)OCC
inactive: [1] -44% | [2] -55.3% | [3] -28.4% | [4] 5.35% | [5] -26.2% | [6] -41.4%

O=C1C2C3C=CC(CC3)C2C(=O)C2C3C=CC(C3)C12 (stereo not given)
inactive: [1] 1.15% | [2] 24.1% | [3] 26.9% | [4] -14.8% | [5] -1.45% | [6] 32.3%

CC(C)CCC[C@@H](C)[C@H]1CC[C@@]2(C)C3=C(C(=O)C[C@]12C)[C@@]1(C)CC[C@H](O)C(C)(C)[C@@H]1CC3=O
inactive: [1] 8.5% | [2] -16.7% | [3] 17.1% | [4] -40.6% | [5] 6.1% | [6] 10.3%

C1CCC(C2CCCC[N-]2)[N-]C1.[Cl][Cu][Cl] (stereo not given)
inactive: [1] 7.35% | [2] 10.3% | [3] 9.85% | [4] 9.6% | [5] -4.85% | [6] 13.7%

Nc1nc(Cl)nc2c1ncn2C1CCC(CO)O1 (stereo not given)
inactive: [1] -21.2% | [2] 1.35% | [3] -7.9% | [4] 5.5% | [5] 4.15% | [6] 16.1%
